# Measurements reported in the supplement of paper PMC12669032.
# Values without a mark were called inactive.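 The calls were made as follows: active = AUC reduced over 20% with Padj below 0.05 in at least 2 of 3 replicates; inactive = otherwise.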
# Test system: Odoribacter splanchnicus
# Assay: growth AUC relative to DMSO control (median of replicates) (fraction); higher = more growth (less inhibition), active = hit call of the paper
# Details: 20 µM; 24 h
# Outline: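 In round-bottom 96-well plates sealed with pierced gas-permeable seals, gut bacterial monocultures in mGAM were grown anaerobically at 37 °C from OD600 0.05 with 20 µM compound (1% DMSO). OD600 readings were taken hourly for 24 h, and the minimum OD was set to 0. Area under the growth curve was then normalised to the plate median of solvent-only wells, or to row and column medians on the industrial chemical plate. The value given is the median of three biological replicates grown on separate days.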
row,Structure (SMILES),growth AUC
1,C/C(=N\NC(=O)Nc1cc(F)cc(F)c1)c1ncccc1C(=O)[O-].[Na+],1.07
2,OC(Cc1ccccc1Cl)(Cn1cncn1)C1(Cl)CC1 (stereo not drawn),0.95
3,COC(=O)C1(O)c2ccccc2-c2ccccc21,0.988
4,Cc1occc1C(=O)Nc1ccccc1,0.985
5,Clc1ccc(C(c2ccc(Cl)cc2)C(Cl)Cl)cc1,0.951
6,CC1(C)C(C=C(Cl)Cl)C1C(=O)OC(C#N)c1ccc(F)c(Oc2ccccc2)c1 (mixture of isomers),0.95
7,COc1cc(C)c(C(=O)c2c(OC)ccc(Br)c2C)c(OC)c1OC,1.05
8,Cc1ccc(NC(=O)c2snnc2C)cc1Cl,0.975
9,CN(C)C(=O)C(c1ccccc1)c1ccccc1,0.957
10,Cc1cnc(C2=NC(C)(C(C)C)C(=O)N2)c(C(=O)O)c1 (stereo not drawn),0.953
11,CCNc1nc(NCC)nc(SC)n1,0.88
12,O=c1oc2ccccc2c(O)c1C1CC(c2ccc(-c3ccccc3)cc2)Cc2ccccc21 (stereo not drawn),0.959
13,Oc1ccc(-c2ccccc2)cc1,1.09
14,CNC(=O)N(C)c1nnc(C(C)(C)C)s1,0.963
15,COP(=O)(OC)Oc1ccc(SC)c(C)c1,0.994
16,CC(C)N1C(=O)c2ccccc2NS1(=O)=O,0.992
17,COP(=O)(OC)C(O)C(Cl)(Cl)Cl (stereo not drawn),0.965
18,CCOP(=O)(NC(C)C)Oc1ccc(S(C)(=O)=O)c(C)c1 (stereo not drawn),1.05
19,CCOP(=S)(OCC)SCS(=O)(=O)C(C)(C)C,0.979

row,Structure (SMILES),growth AUC
1,CCCN(CC1CC1)c1c([N+](=O)[O-])cc(C(F)(F)F)cc1[N+](=O)[O-],0.943
2,c1coc(-c2nc3ccccc3[nH]2)c1,0.879
3,CC(Oc1ccc(Cl)cc1Cl)C(=O)O (stereo not drawn),0.965
4,N#Cc1cc(I)c(O)c(I)c1,0.853
5,CCC(C)Nc1c([N+](=O)[O-])cc(C(C)(C)C)cc1[N+](=O)[O-] (stereo not drawn),1.02
6,c1cc2c3c(cccc3c1)CC2,1.01
7,CSC1=N[C@@](C)(c2ccccc2)C(=O)N1Nc1ccccc1,0.924
8,CC1(C)CN=C(NN=C(/C=C/c2ccc(C(F)(F)F)cc2)/C=C/c2ccc(C(F)(F)F)cc2)NC1,1.04
9,CCOc1cc(Oc2ccc(C(F)(F)F)cc2Cl)ccc1[N+](=O)[O-],1.08
10,Nc1cccc(Cl)c1Cl,0.991
11,CCNS(=O)(=O)C(F)(F)C(F)(F)C(F)(F)C(F)(F)C(F)(F)C(F)(F)C(F)(F)C(F)(F)F,0.978
12,Nc1ccc(Cc2ccc(N)c(Cl)c2)cc1Cl,1.11
13,COc1nc(C)nc(NC(=O)NS(=O)(=O)c2ccccc2CCC(F)(F)F)n1,0.962
14,CCOP(=O)(OCC)OP(=O)(OCC)OCC,0.986
15,CCNP(=S)(OC)O/C(C)=C/C(=O)OC(C)C (stereo not drawn),0.956
16,CCN(CC)N=O,0.979
17,COC(=O)C(C)N(C(=O)Cc1ccccc1)c1c(C)cccc1C (stereo not drawn),0.96
18,C#CCN1C(=O)COc2cc(F)c(N3C(=O)C4=C(CCCC4)C3=O)cc21,0.948
19,N#Cc1c(Cl)c(Cl)c(Cl)c(C#N)c1Cl,0.927
